High-throughput results from PubChem.
CHX counter = counter-screen for Shiga toxin inhibitors: cycloheximide protein synthesis inhibition | cell reporter, cycloheximide protein synthesis inhibition counterscreen | max response, % | 12% of 300,000 active; in the data active = max response mostly above about 13%, no sharp cut-off; inactive = mostly below about 14%; also: read at 38.3 µM for the half of the compounds with a filed dose; 0% is about no effect
LmPK inh = LmPK (Leishmania mexicana) enzyme inhibition; AID 1721; Potency, µM (titrated, usually from 57.5 µM), without a hit: at the top dose activity change, negative = inhibition, actives largely listed as inhibitors; purified LmPK, Kinase-Glo ATP luminescence, 1 h; Q27686; 0.37% of 290,000 active; also: potency is read from the fitted curve at half-maximal effect; % is scaled to controls: 0 for no effect and ±100 for the full control effect
Target sequence (Q27686 whole entry, looked up): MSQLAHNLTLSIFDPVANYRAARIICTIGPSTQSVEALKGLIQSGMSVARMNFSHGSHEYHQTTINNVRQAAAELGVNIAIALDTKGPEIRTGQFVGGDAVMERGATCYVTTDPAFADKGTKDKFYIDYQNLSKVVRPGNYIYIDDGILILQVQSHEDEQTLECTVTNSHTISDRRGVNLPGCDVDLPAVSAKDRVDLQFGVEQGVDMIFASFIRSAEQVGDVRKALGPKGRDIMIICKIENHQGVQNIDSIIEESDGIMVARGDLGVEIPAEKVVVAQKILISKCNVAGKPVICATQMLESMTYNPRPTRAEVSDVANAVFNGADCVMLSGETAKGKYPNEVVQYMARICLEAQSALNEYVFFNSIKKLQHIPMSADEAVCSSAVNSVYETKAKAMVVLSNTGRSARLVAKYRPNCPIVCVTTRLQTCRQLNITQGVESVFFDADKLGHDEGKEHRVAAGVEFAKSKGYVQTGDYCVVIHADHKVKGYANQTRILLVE
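ATP generated from ADP (0.1 mM) and PEP (0.5 mM) by 0.1 nM LmPK over 1 h at room temperature (pH 7.2 imidazole buffer) was detected by coupled luciferase luminescence. Values were normalized to uninhibited and no-enzyme wells.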
Shiga inhibitor = blocks Shiga toxin action in Vero cells. inhibition, % at 38.7 µM. 9.2% of 290,000 active. Vero cells, Shiga toxin protein synthesis inhibition reporter; in the data active = inhibition mostly above about 28%, no sharp cut-off; inactive = mostly below about 43%; also: 0% is about no effect
Tb PYK inh = T. brucei pyruvate kinase inhibition | Q57TT1 | TbPYK enzyme, Kinase-Glo Plus ATP luminescence, 45 min | Potency, µM (series often up to 76.8 µM), without a hit: at the top dose activity, negative = inhibition, usual class: inhibitors | 0.12% of 410,000 active | AID 624173; also: potency is read from the fitted curve at half-maximal effect; % is scaled to controls: 0 for no effect and ±100 for the full control effect; nearly all actives have a fitted effect of over 50% in size
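Quantitative HTS: titrated library compounds versus trypanosomal pyruvate kinase in TEA buffer (pH 7.2) containing KCl, MgCl2, BSA and Tween-20. Reactions were initiated with ADP, 130 uM final. Kinase-Glo Plus luminescence was read after 45 min at RT.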
Giardia FBPA inh = inhibitors of Giardia lamblia fructose-1,6-bisphosphate aldolase; purified Giardia FBPA; AID 2451; Potency, µM (series often up to 59.6 µM), for inactives: at the highest dose activity, negative = inhibition, actives largely listed as inhibitors; 0.71% of 290,000 active; also: potency is read from the fitted curve at half-maximal effect; % is scaled to controls: 0 for no effect and ±100 for the full control effect; nearly all actives have a fitted effect of over 55% in size
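40 nM FBPA preincubated 10 min at RT with compound (up to 57.5 uM final), then substrate plus GAPDH/TPI/NAD/arsenate coupling and diaphorase/resazurin added. Fluorescence read after 20 min at RT, 525/598 nm.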
RE007 growth inh = less growth of the S. pombe RE007 Vpr strain; S. pombe RE007 Vpr strain, BacTiter-Glo ATP luminescence, 24 h; Potency, µM (top dose mostly 92.2 µM), for the others: at the top dose activity change, negative = less growth, usual class: inhibitors; 0.21% of 360,000 active; active = well fitted falling curve with a large enough effect; inconclusive = small, poorly fitted or top-dose-only effect; inactive = no such curve, though single readings can be large or run the other way; also: potency is read from the fitted curve at half-maximal effect; % is scaled to controls: 0 for no effect and ±100 for the full control effect; nearly all actives have a fitted effect of over 50% in size
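Fission yeast strain RE007, carrying one chromosomally integrated HIV-1 vpr copy, was seeded at OD 0.01 in PMG+AL medium with 23 nL pinned compound. After 24 h at 30 °C and 99% humidity, viability was read by BacTiter-Glo luminescence.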
An asterisk follows results filed as active; u = inconclusive; x = no result given; [ ] = another dose, or the depositor's remark. Shown is part of a subset that was picked to be rich in hits. Unless noted, calls follow the shape of the dose curve; as a rule, active = well fitted curve in the direction sought with a large enough effect; inconclusive = small, poorly fitted or top-dose-only effect, or another doubt; inactive = no such curve, though single readings can be large; an effect the other way counts as inactive or inconclusive.

SMILES | CHX counter | LmPK inh | Shiga inhibitor | Tb PYK inh | Giardia FBPA inh | RE007 growth inh
O=C(N/N=C/c1oc(O)c2ccccc12)c1ccccc1 | 17 | -5% | 62* | -11% | -1% | 5%
O=C(c1csnn1)N1CCC2(CC1)CN(c1ccccn1)C2 | x | x | x | -8% | -3% | x
CCOc1ccccc1CNC(=O)c1cccn1-c1nnc(N2CCCC2)s1 | x | x | x | -12%[15.4 µM] | x | x
O=C1/C(=C\c2ccc(O)c(O)c2)Oc2c1ccc(O[C@@H]1O[C@H](CO)[C@@H](O)[C@H](O)[C@H]1O)c2O | 10 | x | 2 | x | -24% | x
COCCNC(=O)c1cnn(-c2cccc(C)c2)c1-n1cccc1 | x | x | x | -5%[15.4 µM] | x | x
COc1ccc(CC(=O)Nc2cccc(-c3nnc(-c4ccccc4)o3)c2)cc1OC | 49* | -1% | 96* | 0% | 1% | 5%
N#C/C(=C\c1ccc2c(c1)OCCO2)C(=O)Nc1ccc(C(=O)O)cc1 | 78* | 7% | 113* | -23% | -14% | 14%
Cc1cccc(NC(=O)Cn2cc(S(=O)(=O)N3CCCC3)c(S(=O)(=O)N3CCCC3)c2)c1C | x | x | x | 3% | x | x
Cn1c(SCC(=O)c2ccccc2)nnc1-c1cccs1 | 25* | 1% | 86* | -18% | 3% | 0%
Cc1c(Cl)cccc1-n1ncc(C(=O)NCCN2CCN(C)CC2)c1C1CCN(C(=O)OC(C)(C)C)CC1 | x | x | x | 0% | x | x
Cc1nc(NC2=NCN(CCc3ccccc3)CN2)nc2ccccc12 | -1 | -3% | 20 | x | -2% | x
COc1cc(CNc2ccc(N3CCN(C(C)=O)CC3)cc2)ccc1OCc1ccccc1 | 23* | 2% | 52* | -15% | -21% | -30%
COc1ccc(Cl)cc1NC(=O)c1cc(C)nn1-c1ccccc1 | x | x | x | 4% | x | x
CCOC(=O)c1sc(NC(=O)CSc2nccn2C)nc1C | 35* | -5% | 112* | -2% | x | -6%
CCOc1ccc(C(=O)NC(=S)Nc2ccc(NC(=O)c3ccco3)cc2)cc1[N+](=O)[O-] | 15* | -3% | 5 | -7% | -5% | -4%
Cc1ccc(N=C(c2cccs2)N2CCOCC2)cc1 | 15* | -2% | 59* | -19% | 7% | -9%
O=C(Cc1ccccc1F)Nc1ccc(SC(F)F)cc1 | 91* | -5% | 57* | -6% | -12% | 1%
Cc1cc(C(=O)Nc2ccc3c(c2)OCCO3)co1 | 57* | -28% | 76* | -5% | -27% | 10%
CC(C)NC(=O)[C@H]1C[C@@H]1[C@H](NC(=O)OCc1ccccc1)c1ccccc1 | x | x | x | x | 2% | x
CCOC(=O)c1cc(OC(=O)c2ccc(Cl)cc2)n(-c2ccccc2)n1 | x | x | x | -10% | x | x
COc1ccc(OC)c(/C=C/C(=O)N2CCCc3ccccc32)c1 | 18 | 1% | 54 | -1% | -16% | -8%
CCOc1ccc(NC(=O)N(Cc2c[nH]c3ccccc23)C2CCCCCC2)cc1 | x | x | x | 6% | x | x
c1ccc(-c2cccs2)nc1 | 1 | -3% | -5 | -1% | 5% | 3%
C=CCOc1ccc(/C=N/Nc2ccccn2)cc1OC | 57* | 1% | 101* | -9% | -6% | -4%
Oc1ccc(NCc2cccc(OCc3ccccc3)c2)cc1 | 22* | 1% | 47 | u | 16µM* | -25%
Cc1ccc(C(=O)CC(=O)c2ccccc2C)c(O)c1 | 20* | -1% | 39 | -16% | -19% | -12%
N#Cc1nc(-c2cccc3ccccc23)oc1NCCN1CCOCC1 | 15* | 2% | 33 | -1% | 1% | -5%
